Where “and” joins values, the source holds several entries; their conditions need not be identical. Identical values can stand only once. Screen size: about 5,500 compounds; about 2,000 (36%) were called active. Roughly 18% stayed inconclusive and do not appear here. No stated cut-off is given here; in the data, active means normalized growth mostly below about 0.91 (no sharp cut-off); inconclusive means no clear call, values can overlap the other calls; inactive means mostly above about 0.92. The list shows a part of the results.
Assay: chemical genetic growth profiling, strain panel (AID 1159580);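 further: tested at 20 µM; growth read once vehicle control cultures reached saturation at 30 °C; 1 = growth at the plate median or of vehicle wells; lower values mean less growth of the strain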
Conditions: S. cerevisiae deletion strains, growth OD

Measured: normalized growth

O=C1C(Cl)=C(Cl)C(=O)C(Cl)=C1Cl
inactive: locus YAL030W, strain snc1, hits give low values 0.986 | locus YBL061C, strain skt5, hits give low values 0.994 | locus YBR023C, strain chs3, hits give low values 0.927 | locus YBR171W, strain sec66, hits give low values 0.967 | locus YBR229C, strain ROT2, hits give low values 0.979 | locus YBR231C, strain swc5, hits give low values 0.96 | locus YCL016C, strain dcc1, hits give low values 0.919 | locus YCL029C, strain bik1, hits give low values 0.929 | locus YCL069W, strain vba3, hits give low values 0.985 | locus YCR088W, strain abp1, hits give low values 0.949 | locus YDL005C, strain med2, hits give low values 1 | locus YDL040C, strain nat1, hits give low values 0.976 | locus YDL101C, strain DUN1, hits give low values 0.941 | locus YDR001C, strain nth1, hits give low values 0.991 | locus YDR069C, strain doa4, hits give low values 0.92 | locus YDR137W, strain rgp1, hits give low values 0.978 | locus YDR159W, strain sac3, hits give low values 1.03 | locus YDR195W, strain ref2 0.894 | locus YDR297W, strain sur2, hits give low values 0.997 | locus YDR334W, strain swr1, hits give low values 0.98 | locus YDR335W, strain msn5, hits give low values 0.963 | locus YEL037C, strain rad23, hits give low values 0.99 | locus YEL061C, strain CIN8 (second series), hits give low values 0.954 | locus YER016W, strain bim1, hits give low values 0.979 | locus YER111C, strain swi4, hits give low values 0.993 | locus YGL167C, strain pmr1, hits give low values 0.982 | locus YGL173C, strain kem1, hits give low values 0.958 | locus YGL227W, strain vid30, hits give low values 0.997 | locus YGL240W, strain doc1, hits give low values 0.99 | locus YGL253W, strain hxk2, hits give low values 0.993 | locus YHR142W, strain chs7, hits give low values 0.928 | locus YJL092W, strain hpr5, hits give low values 0.94 | locus YJL095W, strain BCK1 (second series), hits give low values 0.978 | locus YJL115W, strain asf1, hits give low values 0.979 | locus YJL129C, strain trk1, hits give low values 1 | locus YJL134W, strain LCB3, hits give low values 0.937 | locus YJL154C, strain vps35, hits give low values 0.984 | locus YJL187C, strain SWE1 (second series), hits give low values 0.982
active: locus YAL013W, strain DEP1, hits give low values 0.483 | locus YAL021C, strain ccr4, hits give low values 0.883 | locus YAL026C, strain drs2, hits give low values 0.831 | locus YBR009C, strain hhf1, hits give low values 0.843 | locus YBR021W, strain FUR4, hits give low values 0.293 | locus YBR279W, strain paf1, hits give low values 0.929 | locus YCL011C, strain gbp2, hits give low values 0.865 | locus YDL035C, strain GPR1, hits give low values 0.525 | locus YDL074C, strain BRE1, hits give low values 0.531 | locus YDL134C, strain PPH21, hits give low values 0.499 | locus YDL185W, strain tfp1, hits give low values 0.118 | locus YDL192W, strain arf1, hits give low values 0.239 | locus YDR101C, strain arx1, hits give low values 0.881 | locus YDR150W, strain NUM1, hits give low values 0.79 | locus YDR162C, strain NBP2, hits give low values 0.384 | locus YDR318W, strain mcm21, hits give low values 0.181 | locus YDR388W, hits give low values 0.164 | locus YDR392W, strain spt3, hits give low values 0.686 | locus YDR502C, strain sam2, hits give low values 0.61 | locus YEL003W, strain gim4, hits give low values 0.881 | locus YEL061C, strain CIN8, hits give low values 0.711 | locus YER015W, strain faa2, hits give low values 0.878 | locus YER110C, hits give low values 0.704 | locus YER155C, strain BEM2 (second series), hits give low values 0.763 | locus YER155C, strain BEM2, hits give low values 0.509 | locus YER167W, strain BCK2, hits give low values 0.198 | locus YFR010W, strain ubp6, hits give low values 0.891 | locus YGL078C, strain dbp3, hits give low values 0.077 | locus YGL086W, strain mad1, hits give low values 0.252 | locus YGL248W, strain PDE1, hits give low values 0.502 | locus YGR078C, strain PAC10, hits give low values 0.226 | locus YGR135W, strain pre9, hits give low values 0.335 | locus YGR229C, strain SMI1, hits give low values 0.0849 | locus YGR252W, strain gcn5, hits give low values 0.195 | locus YHR013C, strain ard1, hits give low values 0.829 | locus YHR027C, strain rpn1, hits give low values 0.904 | locus YHR030C, strain SLT2, hits give low values 0.281 and 0.105 | locus YHR079C, strain IRE1 (second series), hits give low values 0.91 | locus YHR079C, strain IRE1, hits give low values 0.129 | locus YHR094C, strain hxt1, hits give low values 0.614 | locus YHR129C, strain ARP1, hits give low values 0.655 | locus YHR200W, strain rpn10, hits give low values 0.27 | locus YIL066C, strain RNR3, hits give low values 0.634 | locus YIL073C, strain SPO22, hits give low values 0.5 | locus YIL125W, strain kgd1, hits give low values 0.0634 | locus YIR030C, strain dcg1, hits give low values 0.85 | locus YJL095W, strain BCK1, hits give low values 0.724 and 0.122 | locus YJL164C, strain tpk1, hits give low values 0.892 | locus YJL166W, strain qcr8, hits give low values 0.871 | locus YJL168C, strain set2, hits give low values 0.8 | locus YJR043C, strain POL32, hits give low values 0.671 | locus YJR066W, strain TOR1, hits give low values 0.0486 | locus YJR075W, strain HOC1, hits give low values 0.566

From PubChem BioAssay AID1159580 (chemical genetic matrix, 2015)
